Data as given in PubChem BioAssay AID720580 (National Center for Advancing Translational Sciences (NCATS), 2013).
The campaign covered roughly 330,000 compounds. About 1,500 (0.45%) were called active. Another 6% or so got no clear call; they are omitted. This is one part of a sample in which actives are shown more often than they occur. Calls follow the shape of the full dose curve; tested in A549 cells.

Experiment: qHTS for Stage-Specific Inhibitors of Vaccinia Orthopoxvirus: Venus Reporter Primary qHTS; also: nearly all actives have a fitted effect of over 30% in size
Conditions: Vaccinia virus Venus reporter expression, fluorescence; series mostly up to 36.5 µM; activity change, negative = inhibition: at the top concentration
% is scaled to controls: 0 for no effect and ±100 for the full control effect; potency is read from the fitted curve at half-maximal effect.

| SMILES | activity change, negative = inhibition | Potency |
| --- | --- | --- |
| CCOC(=O)C1=CC[C@@H](c2ccncc2)N(S(=O)(=O)c2ccc(C)cc2)C1 | -22.6% (inactive) |  |
| Cc1cc2nc(-c3ccc(Cl)cc3)c(Cc3cccc(F)c3)n2c(C)c1Br | 6.13% (inactive) |  |
| C=C(C)C(=O)O[C@H]1C/C(C)=C\C(=O)/C=C(\C)[C@H](O)[C@@H]2OC(=O)C(=C)[C@@H]21 |  | 10 µM (active) |
| Cc1cnc(NC(=O)CSc2nnc(-c3ccc(Cl)cc3Cl)n2N)s1 | -22.3% (inactive) |  |
| CC(CCC(=O)O)C1CCC2C3C(O)C[C@@H]4CC(O)CC[C@@]4(C)C3CC[C@@]12C (stereo partly specified) |  | inactive |
| O=[N+]([O-])c1ccc(/C=C/c2ccc3cccnc3c2)cc1 | -27.2% (inactive) |  |
| Cc1ccc(CCC(=O)Nc2ncc(Cc3cc(Cl)ccc3Cl)s2)o1 |  | 4.47 µM (active) |
| CCCCNC(=O)C[C@@H]1C[C@@]2(C(=O)OCC)CCC=C2N(Cc2cccc3ccccc23)C1=O | -13.2% (inactive) |  |
| CC(=O)Nc1cccc(-c2csc(Nc3cccc(C)n3)n2)c1 | -23.1% (inactive) |  |
| COc1c(Cl)cc(Cl)cc1C(=O)Nc1cccc2cccnc12 | 0.266% (inactive) |  |
| CC(=O)Nc1ccc(-c2csc(NC=C3C(=O)OC(C)(C)OC3=O)n2)cc1 |  | 4.47 µM (active) |
| Cc1ccc(S(=O)(=O)N2CCN(c3ncnc4ccccc34)CC2)cc1 | -26.6% (inactive) |  |
| NC(c1csc(NC(=O)Nc2cccc(C(F)(F)F)c2)n1)C1CCCCC1 (stereo unspecified) |  | 10 µM (active) |
| O=C(Nc1ccccc1Cl)O/N=C(/c1ccccc1)c1ccccn1 | -8.43% (inactive) |  |
| COc1ccc(CCNC(=O)CCc2ccccc2O)cc1OC | 3.53% (inactive) |  |
| O=C(COc1ccccc1C(=O)Nc1ccccc1)Nc1cccc(F)c1 | -20.5% (inactive) |  |
| CCOC(=O)c1cc2cc(OC)ccc2n1C1CCN(C)CC1 | -26.8% (inactive) |  |
| CCOc1ccc(/C=N/NC(N)=S)cc1 |  | 1 µM (active) |
| Brc1ccc2ncnc(NCc3cccnc3)c2c1 | -18.1% (inactive) |  |
| CCCCc1c(-c2ccc(Cl)cc2)ncn1CCc1ccccc1OC | -26.6% (inactive) |  |
| O=S(=O)(Nc1n[nH]c(C(F)(F)F)n1)c1ccccc1 | -0.63% (inactive) |  |
| C=CCC[C@H](CCCCC)OC(=O)/C=C/[C@H](O)[C@@H](O)C[C@@H](O)CC=C | -17.3% (inactive) |  |

| SMILES | activity change, negative = inhibition | Potency |
| --- | --- | --- |
| COc1ccc(CN(Cc2ccccc2)C(=O)c2ccc(O)cc2)cc1COc1ccc(NC(C)=O)cc1 | -14.1% (inactive) |  |
| COc1ccc(-c2ccc(C(=O)NCCN3CCOCC3)c3occc23)c(C)c1 | -23.2% (inactive) |  |
| N#Cc1ccc(C(C(=O)NCc2ccccc2)n2c(=O)c(-c3ccco3)nc3ccccc32)cc1 (stereo unspecified) | -0.43% (inactive) |  |
| COc1cccc(CNC(=O)[C@@H]2CCCN2C(=O)[C@@H]2CCCN2C(=O)c2ccccc2)c1 | 2.4% (inactive) |  |
| CCCCn1c(N)c(N(CCOC)C(=O)c2cccc(OCc3ccccc3)c2)c(=O)[nH]c1=O | -6.07% (inactive) |  |
| C#CCOCCOCCOCCNc1nc(N2CCN(C(=O)CCCCCCCCCCNC(=O)[C@H](CCCCN)n3cc(C)nn3)CC2)nc(N2CCN(C(=O)CCCCCCCCCCNC(=O)[C@H](CO)n3cc(CCCSC)nn3)CC2)n1 |  | 7.94 µM (active) |
| CCOC(=O)C1C(C)C(C(C)(C)C)N(S(=O)(=O)c2ccc(C)cc2)C1c1ccccc1 (stereo unspecified) | -24.5% (inactive) |  |
| Cc1ccc(Cc2c(-c3ccco3)nc3ccc(Cl)cn23)cc1 | 4.2% (inactive) |  |
| COc1ccc(OC)c(Cc2cnc3nc(N)nc(N)c3c2C)c1 |  | 1.12 µM (active) |
| CC(C)C[C@H](CO)Nc1nc(N(C)c2cccc(Cl)c2)c2ncn(C(C)C)c2n1 | -28.6% (inactive) |  |
| COc1ccc(/C=C/c2ccnc3ccccc23)cc1OC | -15.9% (inactive) |  |
| C=CC(=O)Nc1ccc(Nc2ccnc(Nc3ccc(N4CCN(C)CC4)cc3)n2)cc1 |  | 10 µM (active) |
| COc1cc(C=C(OC(C)=O)c2ccc3c(c2)OCO3)cc(OC)c1OC | -4.33% (inactive) |  |
| CCOc1ccc(CCN2C(=S)N([C@@H](CC(C)C)CN3CCC[C@@H]3CN3C(=S)NC[C@@H]3Cc3ccc(O)cc3)C[C@@H]2CC(C)C)cc1 | -12.4% (inactive) |  |
| CC1(C)OC(=O)C2=C(C[C@@H](C3CCCCC3)O[C@@H]2c2ccc(Cl)cc2)O1 | -0.804% (inactive) |  |
| CCOC(=O)N1C(=O)C[C@](Sc2ccc(C)cc2)(C(=O)OC)[C@H]1c1ccccc1 | 8.58% (inactive) |  |
| CCC(C)CN1C(=O)CSCC1(C)C(=O)NCc1ccccc1 (stereo unspecified) | -10.8% (inactive) |  |
| COc1ccc(NC(=O)CN(C)CC(=O)Nc2cccc(C(F)(F)F)c2)cc1 | -12.9% (inactive) |  |
| CCOC(=O)c1ccn(S(=O)(=O)c2ccc(C)cc2)c1-c1ccccc1 | -2.99% (inactive) |  |
| C/C(CC1CC(C)(C)OC1=O)=N/Nc1nc(-c2ccccc2)cs1 (stereo unspecified) | -10.7% (inactive) |  |
| COc1cc(NC(=O)c2[nH]cnc2C(N)=O)cc(C(=O)Nc2cccc(C(F)(F)F)c2)c1 |  | 10 µM (active) |
| CC(=O)c1ccc(Nc2nc(C(N)c3ccccc3)cs2)cc1 (stereo unspecified) | -10.3% (inactive) |  |

| SMILES | activity change, negative = inhibition | Potency |
| --- | --- | --- |
| NC(=S)N/N=C/c1coc2cc(Cl)ccc2c1=O | -2.91% (inactive) |  |
| CCCC[C@@H]1CN=C(N)N1CCc1cc(C(F)(F)F)cc(C(F)(F)F)c1 |  | 10 µM (active) |
| COc1cccc(OCc2nnc3n2N=C(c2ccccc2)C(CC(=O)O)S3)c1 (stereo unspecified) | -0.775% (inactive) |  |
| CCOC(=O)C1CCCN(C(=O)/C=C/c2ccc(OC)cc2)C1 (stereo unspecified) | -0.189% (inactive) |  |
| CCOc1ccc2nc(N3CCCN(CCCn4cccn4)CC3)nc(C)c2c1 | -19.6% (inactive) |  |
| COC(=O)C1(C(=O)OC)C[C@H](c2ccccc2)N(Cc2ccccc2OC)[C@@H]1c1ccccc1 | -4.94% (inactive) |  |
| COc1ccc(C(C)C)cc1-c1ccc2nncn2c1 | -10.8% (inactive) |  |
| C[C@@]12CCC3C(CC[C@@H]4CC(O)CC[C@@]34C)C1CCC2O (stereo partly specified) | 0% (inactive) |  |
| CCOc1ccc(NC(=O)CSc2nnc3c(n2)[nH]c2ccc(S(=O)(=O)N4CCOCC4)cc23)cc1 | -23.5% (inactive) |  |
| CN(Cc1cn(Cc2ccc(C(F)(F)F)cc2)nn1)C1CN(Cc2cn(Cc3ccc(C(F)(F)F)cc3)nn2)S(=O)(=O)C1 (stereo unspecified) | -28% (inactive) |  |
| CCc1nc2c(OCc3ccc(F)c(F)c3)cccn2c1N(C)C(=O)c1ccco1 | 3.62% (inactive) |  |
| O=C(Nc1ccccc1Cl)/C(Cl)=C(\Cl)S(=O)c1ccccc1 (stereo unspecified) |  | 10 µM (active) |
| CCCc1c(-c2ccccc2F)ncn1Cc1ccccc1OC | -12.8% (inactive) |  |
| Cc1cccc(-c2nnc(SC(C)C(=O)Nc3ccccc3)n2C)c1 (stereo unspecified) | -13.2% (inactive) |  |
| Cc1ccc(S(=O)(=O)N2[C@@H](Cc3ccccc3)CO[C@H]2CC(=O)OCc2ccccc2)cc1 | -15.6% (inactive) |  |
| CCCCNC(=O)C[C@@H]1C[C@@]2(C(=O)OC)CC(C)(C)CC=C2N(Cc2ccco2)C1=O | -17.4% (inactive) |  |
| Cc1cn(COC/C=C/c2ccccc2)c(=O)[nH]c1=O | -11% (inactive) |  |
| CN(CC(=O)O)C(=O)c1ccccc1 | -1.7% (inactive) |  |
| O=C(Nc1ccc2c(c1)OCCO2)C(C1CC1)N1CCC(Cc2ccccc2)CC1 (stereo unspecified) | 1.13% (inactive) |  |
| O=C(c1ccc(C(F)(F)F)cc1)N1CCC(=O)N([C@H](COCc2ccccc2)Cc2ccccc2)CC1 | -11.3% (inactive) |  |
| Cc1cccc(-n2c(C)cc(/C=N/NC(N)=S)c2C)c1 | -19.7% (inactive) |  |
| COc1ccc2c(c1)NC(=O)C2CC(=O)N1CCOc2c(cc(-c3cnc4ccccc4c3)cc2OC)C1 (stereo unspecified) | -10.6% (inactive) |  |
